Assay [1] can be described thus: qHTS Assay for Identifying Gametocytocidal Compounds (AID 743244). Also: potency is read from the fitted curve at half-maximal effect.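 As to max response: % is scaled to controls: 0 for no effect and ±100 for the full control effect; actives lower the fluorescent signal which means gametocytes are killed.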 To be noted: P. falciparum 3D7 stage III-V gametocytes, alamarBlue, 72 h; max response: stronger effect = lower value. In short, it runs like this:
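3D7 gametocytes, stages III–V, 20,000/well; cpd 72 h, 37 °C/5% CO2; + alamarBlue 24 h; fluor. Ex 525/Em 598.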
(In general: In qHTS, concentration-response curves come from the screen itself.)

A short description of assay [2]: qHTS assay for measurement of the activity of small molecule inhibitors on Zika virus induced Caspase-3 activity in human iPSC derived neural progenitor cells (hNPCs) (AID 1224857). Also: % of control where 0% means no effect; nearly all actives have a fitted effect of over 65% in size. Put shortly:
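Cells were plated at 350 per well and grown 16 to 20 hours. Compound pretreatment lasted one hour, after which ZIKV (2 FFU/cell) was added for 6 hours. Percent inhibition was normalized between uninfected and infected controls.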

Assay [3] is described as follows: qHTS assay for measurement of the activity of small molecule inhibitors on Zika virus induced Caspase-3 activity in human astrocytoma cells (AID 1224859).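 Also: plate controls were ZIKV-infected untreated cells for no effect and uninfected cells for full effect.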 In short, it runs like this: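 Percent inhibition of virus-induced caspase-3/7 signal is calculated against uninfected and ZIKV-infected control cells. Cells are SNB-19, infected at 2 FFU/cell for 6 h after 1 h compound exposure.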

Assay [4] can be described thus: qHTS assay to identify small molecule inhibitors of chordoma cells - UCH-1 (AID 1259355). Also: % is scaled to controls: 0 for no effect and ±100 for the full control effect; nearly all actives have a fitted effect of over 55% in size. In short, it runs like this: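 A 48hr growth-inhibition format: each drug tested at 15 concentrations together with added auranofin, camptothecin, doxorubicin, rubitecan and topotecan, with cell viability quantified as CellTiter-Glo luminescence.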
Assay [5] in a line: qHTS assay to identify small molecule inhibitors of chordoma cells - UCH-2 (AID 1259356). Also: % is scaled to controls: 0 for no effect and ±100 for the full control effect.
The nature of assay [6]: NS1 protein of Zika virus - qHTS assay to identify small molecule inhibitors in human HEK 293 cells (AID 1347053).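 Also: plate controls were infected untreated cells for no effect and uninfected cells for full effect; nearly all actives have a fitted effect of over 55% in size.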 In short, it runs like this:
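Read-out is a two-antibody TR-FRET for ZIKV NS1, normalized between uninfected cells and infected cells. Compound added 1 h before MR766 infection at MOI 0.5; human HEK 293 cells incubated 24 h, 37 C.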

A short description of assay [7]: qHTS assay for cell viability of HEK293 cells (AID 743288). Also: % is scaled to controls: 0 for no effect and ±100 for the full control effect; nearly all actives have a fitted effect of over 50% in size. Particulars: ATP luminescence (CellTiter-Glo), 18 h, stronger effect = lower value. Put shortly:
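Readout is luciferase-coupled ATP content (CellTiter-Glo luminescence, 30 min room temperature) as a measure of metabolically competent cells. Parental HEK293 cells were plated 5 h or more before compound addition, then treated 18 h at 37 C.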

Assay [8] in a line: qHTS assay for cell viability of the p53RE-bla HCT-116 cell line (AID 743292). Also: % is scaled to controls: 0 for no effect and ±100 for the full control effect; nearly all actives have a fitted effect of over 55% in size. In short, it runs like this:
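CellSensor p53RE-bla HCT-116 cells, 4,000/well, preincubated 5 h at 37 C, then exposed to compounds in DMSO for 16 h at 37 C. Viability read as CellTiter-Glo luminescence (intracellular ATP) after 30 min at room temperature.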

A short description of assay [9]: qHTS profiling for inhibitors of Plasmodium falciparum (3D7) proliferation (AID 743322; call rule not given here;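 also: infected erythrocytes exposed to compound for 72 h before lysis; 100% = DMSO vehicle wells and 0% = 0.29 µM artemisinin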). Particulars: P. falciparum 3D7 proliferation; at 28.7 µM (top of the series) unless noted. In short, it runs like this: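 Parasite DNA was quantified by SYBR Green I fluorescence (ex 485, em 535 nm) after overnight lysis in saponin/Triton buffer at room temperature. Cultures at 0.3% parasitemia and 2.5% hematocrit were first exposed to compound for 72 h at 37 C; signals were normalised to artemisinin (0.29 uM) and vehicle wells.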

A short description of assay [10]: qHTS profiling for inhibitors of Plasmodium falciparum (DD2) proliferation (AID 743323; call rule not given here). To be noted: lower = more inhibition; at 28.7 µM (top of the series) unless noted. Put shortly:
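Parasite DNA quantified by SYBR Green fluorescence (ex 485, em 535 nm) after saponin/Triton lysis and overnight dark incubation. Cultures: 0.3% parasitemia, 2.5% hematocrit, 72 h, 37 C; data scaled between DMSO and 0.29 uM artemisinin.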

A short description of assay [11]: qHTS profiling for inhibitors of Plasmodium falciparum (HB3) proliferation (AID 743324).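 Also: 100% = DMSO vehicle wells and 0% = artemisinin-treated control wells.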 Particulars: Plasmodium falciparum HB3 blood-stage proliferation; at 28.7 µM (top of the series) unless noted. In short, it runs like this:
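SYBR Green fluorescence (485 ex/535 em) of lysed cultures, incubated overnight at room temperature in the dark, quantifies parasite DNA. Infected erythrocytes at 0.3% parasitemia and 2.5% hematocrit were exposed 72 h; values normalized to DMSO and 0.29 uM artemisinin controls.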

Assay [12] can be described thus: P-glycoprotein substrates identified in KB-8-5-11 adenocarcinoma cell line, qHTS therapeutic library screen (AID 1346987). Also: % is scaled to controls: 0 for no effect and ±100 for the full control effect; nearly all actives have a fitted effect of over 65% in size. Put shortly: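 Human cervical adenocarcinoma KB-8-5-11 cells, selected in colchicine to over-express P-gp and assayed without it, were exposed for 72 h to titrated compounds. An ATP-based luminescent viability signal gave AC50.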

Results filed as inconclusive are left out. The source made the active and inactive calls. Unless noted, calls follow the shape of the dose curve; as a rule, active = well fitted curve in the direction sought with a large enough effect; inconclusive = small, poorly fitted or top-dose-only effect, or another doubt; inactive = no such curve, though single readings can be large; an effect the other way counts as inactive or inconclusive.

For the compound `CC(C)=CCOc1ccc(/C=C/C(=O)c2ccc(OCC=C(C)C)cc2OCC(=O)O)cc1`, in assay [1], the max response is 2.6% (inactive). Also, the Potency entry in assay [2], in assay [4], in assay [5] and in assay [6] was “inactive” throughout. Further, the compound was called inactive in [3].
As to `C#C[C@]1(O)CC[C@H]2[C@@H]3[C@H](C)CC4=C(CCC(=O)C4)[C@H]3CC[C@@]21C`, in assay [1], the max response is -5.37% (inactive). For the same compound, the Potency result in assay [2], in assay [4], in assay [5] and in assay [6] was “inactive” each time. Further, the call in assay [3] was inactive.
Regarding `O=C(O)P(=O)(O)O`, the max response in assay [1] is 10.4% (inactive). The Potency entry in [2], in assay [4], in assay [5] and in assay [6] was “inactive” throughout. Also, the compound was called inactive in assay [3].
For the compound `COc1ccc(C(Cl)=C(c2ccc(OC)cc2)c2ccc(OC)cc2)cc1`, the max response in assay [1] is 5.06% (inactive); in [7], -29.7% (inactive). The outcome in assay [8] and in [3] was inactive. Also, the Potency entry in [2], in assay [4], in [5] and in [6] was “inactive” throughout.
`O=C1[C@H](CC[C@H](O)c2ccc(F)cc2)[C@@H](c2ccc(O)cc2)N1c1ccc(F)cc1`: in [1], the max response was 4.75% (inactive). Further, the Potency entry in assay [2], in [4], in assay [5] and in [6] was “inactive” in each case. Also, the call in assay [3] was inactive.
With `NC(=O)C1(N2CCCCC2)CCN(CCCC(=O)c2ccc(F)cc2)CC1`, the max response in assay [1] was 6.95% (inactive). Moreover, the Potency entry in assay [2], in assay [4], in [5] and in assay [6] was “inactive” each time. The outcome in assay [3] was inactive.
On to `CN1CCN(C2=Nc3ccccc3Sc3ccc(Cl)cc32)CC1`, for which, in assay [1], the max response is -0.118% (inactive). Further, the Potency result in assay [2], in assay [4], in assay [5] and in [6] was “inactive” in each case. In addition, the outcome in assay [3] was inactive.
In the case of `CNCCCCOc1ccccc1Cc1ccccc1`, the Potency in assay [1] was 18.7 µM (active). The compound further displayed a remaining parasite growth % (stronger effect = lower value) in [9] of 65.9%. The compound further had an activity, percent of control in [10] of 31.1%. In [11], this compound had a remaining proliferation (% of control), lower = more inhibition of 42.9%. The Potency result in assay [2], in assay [4], in [5] and in [6] was “inactive” in each case. Besides, in [3], the compound was called inactive.
Take `CCCCCCCCCCCCCC(=O)OC(C)C`: the max response in [1] was -3.41% (inactive); in [7], -1.19% (inactive). Moreover, the outcome in assay [8] and in [3] was inactive. Also, the Potency entry in [2], in [4], in [5] and in [6] was “inactive” in each case.
For `CCc1ccc(C(=O)C(C)CN2CCCCC2)cc1` (centres undefined), the Potency entry in [2], in [5], in [12] and in assay [6] was “inactive” in each case. Moreover, the compound was called inactive in assay [3].
On to `O=C(Nc1ccccc1)OCC(CN1CCCCC1)OC(=O)Nc1ccccc1` (centres undefined), for which the max response in assay [1] was 3.58% (inactive). Moreover, the Potency result in assay [2], in [4], in assay [5] and in assay [6] was “inactive” in each case. For the same compound, the call in assay [3] was inactive.
In the case of `CN1CCc2cccc3c2[C@H]1Cc1ccc(O)c(O)c1-3`, the Potency in assay [1] is 3.98 µM (active). Besides, the Potency result in assay [2], in assay [4], in assay [5] and in assay [6] was “inactive” in each case. In assay [3], the compound was classed as inactive.
Take `CCCCNc1ccc(C(=O)OCCOCCOCCOCCOCCOCCOCCOCCOCCOC)cc1`: in assay [1], the max response was -1.52% (inactive). The Potency result in [2], in assay [4], in [5] and in assay [6] was “inactive” each time. For the same compound, the compound was called inactive in assay [3].

The values above are taken from PubChem BioAssay (NCATS).
